Assay [1] relates to Human papillomavirus type 1a protein E7 (residues 44-93). Briefly: small molecules binding HPV E7 44-93 – biochemical, small-molecule microarray, residues 44-93, 635 nm fluorescence, primary screen (AID 1108).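 Note: E7 fragment applied at 1 µg/mL in TBST for 1 h at 4 C; score combines spot fluorescence with its signal to noise ratio.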 The settings on record: fluorescence 635 nm, higher = more signal.
The nature of assay [2]: hepatitis C replication reporter changes, two-sided – Huh7 cells, luciferase reporter, HCV replication inhibitor project, primary screen (AID 1109).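 Note: huh7 hepatoma cells harbouring a luciferase neomycin HCV replicon reporter; luciferase luminescence as measure of HCV replicon replication; test concentration not given here.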 The settings on record: Huh7 HCV replicon luciferase reporter, 48 h; higher = more signal. On the technique in general: In a reporter assay the amount or activity of a reporter protein is the signal.
Assay [3] concerns the target Left-right determination factor 2 (Homo sapiens) (UniProt O00292). The experiment in a line: small molecules binding LEFTY2 protein – biochemical, small-molecule microarray, 635 nm fluorescence scan, primary screen (AID 1110). The note with it: higher = more signal.
In assay [4] the target is Calmodulin-1 (Homo sapiens) (UniProt P0DP23). Briefly: small molecules binding calmodulin-1 with EGTA – biochemical, small-molecule microarray, Cy5-labelled CALM1, profiling panel (AID 1111).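 Note: labelled calmodulin applied in Tris saline Tween buffer holding calcium plus EGTA and DTT.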 The settings on record: Cy5-CALM1 binding fluorescence, higher = more signal.
The target is the same in assay [5]. Briefly: small molecules binding Ca-loaded calmodulin-1 – biochemical, small-molecule microarray, Cy5-labelled CALM1, plus calcium, artefact control for SMM control-protein annotation, profiling panel (AID 1112).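 Note: score merges spot fluorescence with signal to noise from triplicate slides.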 The note with it: Cy5-CALM1 binding fluorescence, higher = more signal.
Assay [6] in a line: probe aWnt5a binding to arrayed compounds – biochemical, biotinylated probe, 635/667 nm fluorescence, primary screen (AID 1113).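 Note: score merges 667 nm fluorescence intensity with signal-to-noise per printed feature.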 The settings on record: small-molecule microarray, higher = more signal.
The nature of assay [7]: probe aShh binding to arrayed compounds – biochemical, biotinylated probe, 635/667 nm fluorescence, primary screen (AID 1114).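 Note: probe is biotin-labelled aShh protein from a stem cell growth factor screen; measures binding of labelled protein to compounds printed on the slide; score merges feature fluorescence at 667 nm with signal-to-noise.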 The settings on record: small-molecule microarray, higher = more signal.
Assay [8] is described as follows: probe aNog binding to arrayed compounds – biochemical, biotinylated probe, 635/667 nm fluorescence, primary screen (AID 1115).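 Note: probe is biotinylated aNog protein used at 0.15 µg/mL for 1 h at 4 C; z-score combines 667 nm fluorescence of each spot with its signal to noise.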 The note with it: small-molecule microarray, higher = more signal.
In assay [9] the target is Torsin-1A-interacting protein 1 (Homo sapiens) (UniProt Q5JTV8). Briefly: compound microarray binding of lysate hLAP1 – cell lysate, small-molecule microarray, COS7 lysate, 635/667 nm fluorescence, primary screen (AID 1116). The note with it: 635 nm fluorescence, higher = more signal.
Sequence of Torsin-1A-interacting protein 1 (Homo sapiens) (Q5JTV8 whole entry, looked up): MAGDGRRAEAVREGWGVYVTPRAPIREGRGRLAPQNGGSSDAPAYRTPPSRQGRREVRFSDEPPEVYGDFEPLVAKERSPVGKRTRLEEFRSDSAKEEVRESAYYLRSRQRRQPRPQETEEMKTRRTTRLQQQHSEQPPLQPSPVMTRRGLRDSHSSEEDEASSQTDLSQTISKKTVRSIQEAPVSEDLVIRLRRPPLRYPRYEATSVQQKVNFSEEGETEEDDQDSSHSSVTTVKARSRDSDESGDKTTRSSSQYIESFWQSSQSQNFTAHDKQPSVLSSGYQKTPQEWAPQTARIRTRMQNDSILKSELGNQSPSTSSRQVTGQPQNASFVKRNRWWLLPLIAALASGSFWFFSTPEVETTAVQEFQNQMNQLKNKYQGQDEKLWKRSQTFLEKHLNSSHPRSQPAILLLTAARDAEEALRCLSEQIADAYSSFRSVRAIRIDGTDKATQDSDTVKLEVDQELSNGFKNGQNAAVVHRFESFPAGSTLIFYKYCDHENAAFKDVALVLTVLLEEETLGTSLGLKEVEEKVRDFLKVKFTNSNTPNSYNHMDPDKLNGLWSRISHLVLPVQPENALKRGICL
Assay [10] addresses Alpha-bungarotoxin (Bungarus multicinctus) (UniProt P60615). Briefly: compounds binding labelled alpha-BTX control protein – biochemical, small-molecule microarray, Alexa647 label, 635/667 nm fluorescence, artefact control for SMM control protein annotation, profiling panel (AID 1117). The note with it: alpha-BTX-A647 binding fluorescence, higher = more signal.
The next assay concerns the target Albumin (Bos taurus) (UniProt P02769). The experiment in a line: compounds binding labelled BSA control protein – biochemical, small-molecule microarray, Alexa647 label, 635/667 nm fluorescence, artefact control for SMM control protein annotation, profiling panel (AID 1118).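 Note: score merges 667 nm emission intensity and signal-to-noise per printed compound spot.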 The settings on record: BSA-A647 binding, fluorescence 635 nm, higher = more signal.
Assay [11] in a line: probe aXIP binding to arrayed compounds – biochemical, NeuroSMM set, 635/667 nm fluorescence, primary screen (AID 1119).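 Note: probe is the protein aXip251-270 applied at 1 µg/mL to compound-printed slides; binding of probe to printed compounds measured as 667 nm fluorescence plus signal to noise.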 The settings on record: small-molecule microarray, higher = more signal, called active from +8 up or from −8 down.
Assay [12] in a line: probe aNOTCH3 binding on compound microarray – biochemical, small-molecule microarray, 635/667 nm fluorescence, primary screen (AID 1120).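 Note: probe is a biotin-tagged antibody raised against NOTCH3 rather than NOTCH3 protein; score merges spot fluorescence near 667 nm with spot signal to noise.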 The settings on record: higher = more signal.
The nature of assay [13]: probe aNOTCH2 binding on compound microarray – biochemical, small-molecule microarray, 635/667 nm fluorescence, primary screen (AID 1121).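 Note: score merges feature fluorescence read at 667 nm with its signal to noise.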 The settings on record: higher = more signal.
Assay [14] concerns the target Carbonic anhydrase 2 (Homo sapiens) (UniProt P00918). The experiment in a line: compounds binding carbonic anhydrase 2 – biochemical, small-molecule microarray, Alexa647-labelled CAII, profiling panel (AID 1122). The note with it: CAII-A647 binding fluorescence, higher = more signal.
Assay [15] in a line: COS7 lysate on small-molecule microarray, probe aHis, 635 nm (AID 1123).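 Note: z-score combines 667nm fluorescence intensity with signal-to-noise per printed compound spot.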 The settings on record: COS7 cell lysate, fluorescence, higher = more signal.
The nature of assay [16]: probe aLAP1 signal on lysate-treated microarray – cell lysate, small-molecule microarray, COS7 lysate, primary screen (AID 1124).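 Note: lysate comes from COS7 cells expressing LAP1 and is applied at 0.3 µg/mL; score merges spot fluorescence near 667 nm with signal-to-noise over triplicate slides.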 The settings on record: probe aLAP1, fluorescence, higher = more signal.
The subject of another assay is Sam68 (KHDRBS1). Briefly: compounds binding KHDRBS1 protein – biochemical, small-molecule microarray, 635 nm fluorescence, primary screen (AID 1125).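 Note: score merges 667 nm channel intensity with signal to noise over triplicate slides.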 The note with it: higher = more signal.
Assay [17] relates to Chordin-like protein 2 (CHRDL2). The experiment in a line: compounds binding chordin-like 2 – biochemical, small-molecule microarray, 635 nm fluorescence, primary screen (AID 1126).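 Note: printed compound slides probed with Chrdl2 protein at 4 µg/mL for 1 h at 4 C; score merges 667 nm emission intensity with signal to noise over three replicate slides.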 The settings on record: fluorescence 635 nm, higher = more signal.
Assay [18] addresses Concanavalin-A (Canavalia ensiformis) (UniProt P02866). Briefly: compounds binding concanavalin A lectin – biochemical, small-molecule microarray, Alexa647 label, 635 nm, artefact control for SMM control protein annotation, primary screen (AID 1127).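 Note: z combines 667 nm emission intensity with signal-to-noise across three replicate slides.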 The settings on record: ConA-A647 binding fluorescence, higher = more signal.

The record followed here is PubChem BioAssay.

Calls of active or inactive are those of the source.

Sequence of Albumin (Bos taurus) (P02769 whole entry, looked up): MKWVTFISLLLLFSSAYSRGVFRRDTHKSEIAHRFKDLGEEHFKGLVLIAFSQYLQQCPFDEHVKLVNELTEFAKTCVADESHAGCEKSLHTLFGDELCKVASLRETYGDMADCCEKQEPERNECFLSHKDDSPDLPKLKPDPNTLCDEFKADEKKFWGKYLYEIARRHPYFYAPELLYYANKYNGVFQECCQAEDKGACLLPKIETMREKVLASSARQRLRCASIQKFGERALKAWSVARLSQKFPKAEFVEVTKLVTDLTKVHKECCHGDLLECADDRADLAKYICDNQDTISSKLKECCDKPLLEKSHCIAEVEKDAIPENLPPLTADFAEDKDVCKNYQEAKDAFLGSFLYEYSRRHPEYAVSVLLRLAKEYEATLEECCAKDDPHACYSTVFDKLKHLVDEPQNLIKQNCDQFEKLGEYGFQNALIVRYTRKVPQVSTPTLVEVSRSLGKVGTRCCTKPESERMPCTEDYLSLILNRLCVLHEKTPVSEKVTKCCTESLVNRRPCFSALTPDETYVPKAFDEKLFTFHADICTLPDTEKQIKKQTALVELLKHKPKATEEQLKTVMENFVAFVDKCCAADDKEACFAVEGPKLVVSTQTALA
Sequence of Concanavalin-A (Canavalia ensiformis) (P02866 whole entry, looked up): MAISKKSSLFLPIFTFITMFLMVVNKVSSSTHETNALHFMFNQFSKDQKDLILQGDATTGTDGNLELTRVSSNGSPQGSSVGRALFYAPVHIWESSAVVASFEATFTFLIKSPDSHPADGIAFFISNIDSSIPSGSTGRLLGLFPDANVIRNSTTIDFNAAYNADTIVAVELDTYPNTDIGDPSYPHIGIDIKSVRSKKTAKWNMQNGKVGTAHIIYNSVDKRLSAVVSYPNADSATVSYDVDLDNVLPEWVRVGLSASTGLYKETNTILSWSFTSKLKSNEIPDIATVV
Sequence of Left-right determination factor 2 (Homo sapiens) (O00292 whole entry, looked up): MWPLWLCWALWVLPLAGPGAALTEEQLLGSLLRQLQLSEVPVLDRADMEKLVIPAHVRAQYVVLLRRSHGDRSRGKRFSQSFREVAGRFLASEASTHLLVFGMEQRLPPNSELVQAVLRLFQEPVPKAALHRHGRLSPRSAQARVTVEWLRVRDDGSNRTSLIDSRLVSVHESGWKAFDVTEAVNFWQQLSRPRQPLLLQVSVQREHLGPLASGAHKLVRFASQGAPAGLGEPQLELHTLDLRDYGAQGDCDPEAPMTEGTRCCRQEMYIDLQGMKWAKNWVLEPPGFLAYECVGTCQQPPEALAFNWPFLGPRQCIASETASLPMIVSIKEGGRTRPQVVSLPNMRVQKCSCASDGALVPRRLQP
Sequence of Alpha-bungarotoxin (Bungarus multicinctus) (P60615 whole entry, looked up): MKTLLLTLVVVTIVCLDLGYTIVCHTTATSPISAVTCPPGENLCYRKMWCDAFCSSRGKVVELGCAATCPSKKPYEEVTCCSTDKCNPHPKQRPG

As to `CC(=O)n1cc(C(O)C2C=CC3C(=O)N(C)C(=O)C3N2Nc2ccccc2)c2ccccc21` (stereo not given), the composite z-score was 1.35 in assay [1]; 0.532 in assay [3]; 0.202 in [4]; -0.53 in assay [5]; 0.105 in [6]; 0.494 in [7]. Further, the composite z-score is 0.578 in [8]; 1.36 in assay [9]; 1.18 in [10]; 0.712 with Albumin (Bos taurus); 0.235 in assay [12]; 0.027 in [13]. The composite z-score in assay [14] was 0.562; in assay [15], 1.84; in [16], -0.0989; in the assay with Sam68 (KHDRBS1), 1.11; in [17], 1.25; in assay [18] it was 0.897. Further, in [2], the z-score is -0.581. Besides, in assay [11], the composite Z-score was -0.803 (inactive).
With `C=C(C)C1C(=C)CN([C@H](CO)c2ccccc2)C1=O` (stereo not given in full), the composite z-score was 0.317 in assay [1]; -0.065 in assay [3]; -0.911 in assay [4]; -0.968 in assay [5]; -0.0459 in [6]; -0.154 in assay [7]. The composite z-score in [8] is -0.229; in [9], -0.486; in assay [10], -0.605; in the assay with Albumin (Bos taurus) it was 0.16; in assay [12] it was -0.0967; in assay [13] it was -0.133. For the same compound, the composite z-score in [14] was -0.0056; in assay [15], -0.583; in [16] it was -0.133; with Sam68 (KHDRBS1), -0.245; in assay [17] it was 0.117; in [18], -0.844. The same compound registered a z-score in assay [2] of -0.25. Also, in assay [11], the composite Z-score was 1.66 (inactive).
Consider `COc1ccc(C(O)C2C=CC3C(=O)N(C)C(=O)C3N2N2CCCCC2)c2ccccc12` (stereo not given), for which the composite z-score in assay [1] is 1.43; in assay [3], -0.129; in assay [4], 1.26; in assay [5] it was 0.639; in assay [6], 0.131; in assay [7] it was 0.476. Further, the composite z-score in assay [8] was -0.0646; in assay [9], 0.826; in [10], 1.34; with Albumin (Bos taurus), 0.9; in assay [12], 0.432; in assay [13], -0.0351. The composite z-score is 0.448 in assay [14]; 2.89 in assay [15]; -0.32 in assay [16]; 1.31 in the assay on Sam68 (KHDRBS1); -0.147 in assay [17]; 1.21 in assay [18]. This compound gave a z-score in assay [2] of -0.534. Besides, in assay [11], the composite Z-score is 0.476 (inactive).
`CN1C(=O)C2C=CC(C(O)c3ccc(-c4ccccc4)s3)N(N(c3ccccc3)c3ccccc3)C2C1=O` (stereo not given): the composite z-score in assay [1] is 0.761; in assay [3], -0.18; in [4] it was 0.906; in assay [5], 0.405; in [6] it was 0.0324; in assay [7], -0.0813. For the same compound, the composite z-score was 1.44 in assay [8]; 0.397 in [9]; 1.37 in assay [10]; 0.828 with Albumin (Bos taurus); -0.0865 in assay [12]; -0.134 in assay [13]. The composite z-score in [14] is 0.365; in [15], 1.69; in assay [16], -0.149; in the assay with Sam68 (KHDRBS1), 0.749; in assay [17], 0.414; in [18], 1.08. For the same compound, the z-score in [2] came to 0.339. Also, in [11], the composite Z-score was 0.81 (inactive).
As to `O=C1C2C=CC(C(O)c3ccc(F)cc3)N(Nc3ccccc3F)C2C(=O)N1c1ccccc1` (stereo not given), the composite z-score was 1.18 in [1]; -0.952 in assay [3]; 1.23 in assay [4]; 0.367 in assay [5]; -0.001 in assay [6]; -0.0441 in [7]. For the same compound, the composite z-score is 1.34 in assay [8]; 0.694 in assay [9]; 0.394 in [10]; 0.983 with Albumin (Bos taurus); 0.323 in assay [12]; -0.0194 in assay [13]. The composite z-score in [14] is 0.823; in assay [15], 3.13; in assay [16] it was -0.0953; in the assay with Sam68 (KHDRBS1) it was 1.13; in assay [17], -0.868; in [18], 0.493. This compound had a z-score in assay [2] of 0.912. In addition, the composite Z-score in assay [11] was 0.482 (inactive).
Take `COC(=O)[C@@]1(Cc2ccc(F)cc2)[C@H]2c3cc(C(=O)N4CCCC4)n(Cc4cc(C)n(C)n4)c3C[C@H]2CN1C(=O)c1ccccc1`: the composite z-score was 0.95 in assay [1]; -0.857 in assay [3]; 2.36 in assay [4]; 1.38 in assay [5]; 0.143 in assay [6]; 0.356 in [7]. Further, the composite z-score in [8] was found to be 2.16; in assay [9], 3.13; in assay [10], 0.251; with Albumin (Bos taurus) it was 1.09; in [12], 0.318; in assay [13] it was 0.385. Moreover, the composite z-score in [14] is 0.664; in assay [15], 3.58; in [16], 1.14; in the assay on Sam68 (KHDRBS1) it was 1.32; in [17], -0.642; in assay [18], 1.14. Also, the z-score in assay [2] is -1.17. In addition, the composite Z-score in assay [11] was 2.46 (inactive).
